Among the data in paper PMC11574364 are binding signal values, retold here.

The target in the first assay is T1, CIRBP (Homo sapiens, UniProt Q14011).
T1 sequence: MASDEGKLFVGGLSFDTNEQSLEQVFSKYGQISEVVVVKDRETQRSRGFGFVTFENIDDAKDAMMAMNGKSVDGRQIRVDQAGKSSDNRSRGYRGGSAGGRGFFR
Kind of assay: protein domain microarray probed with biotinylated miRNA; Domain array: 20 mM Tris-HCl pH 7.4, 200 mM KCl, 0.2 mM EDTA, 0.05% NP40, 2 ug/ul heparin, overnight 4 C. ORF array: PBS pH 7.0 with RNase inhibitor, 100 ng RNA; high values mean tight binding. To be noted: ssRNA.
As to UGAGGUAGUAGGUUGUGUGGUU, the binding signal was found to be 2020 ± 38.1 fluorescence intensity.
CAGUGCAAUGAUGAAAGGGCAU registered a binding signal of 2040 ± 82.9 fluorescence intensity.
The sequence UGAGGUAGUAGGUUGUAUAGUU yielded a binding signal of 1010 ± 76.7 fluorescence intensity.
Sequence AGAGGUAGUAGGUUGCAUAGUU returned a binding signal of 2620 ± 43 fluorescence intensity.
On to UAGCUUAUCAGACUGAUGUUGA, for which the binding signal turned out to be 801 ± 174 fluorescence intensity.
Consider UGAGGUAGUAGGUUGUAUGGUU, for which the binding signal stood at 1980 ± 32.4 fluorescence intensity.

The target of another assay is ELAVL4 (Homo sapiens, UniProt P26378). The description is as above. The settings on record: ssRNA.
ELAVL4, sequence (P26378 30-385): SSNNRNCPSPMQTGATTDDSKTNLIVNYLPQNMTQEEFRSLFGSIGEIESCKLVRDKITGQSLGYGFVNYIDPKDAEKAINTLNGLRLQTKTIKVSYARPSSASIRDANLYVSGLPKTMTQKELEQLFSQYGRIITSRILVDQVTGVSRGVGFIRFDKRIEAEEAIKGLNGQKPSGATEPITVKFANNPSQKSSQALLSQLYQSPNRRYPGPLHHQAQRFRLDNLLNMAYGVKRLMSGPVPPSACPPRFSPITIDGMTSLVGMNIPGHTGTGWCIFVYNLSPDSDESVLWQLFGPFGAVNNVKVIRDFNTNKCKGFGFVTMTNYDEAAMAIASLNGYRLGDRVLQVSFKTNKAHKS
In turn, UGAGGUAGUAGGUUGUGUGGUU showed a binding signal of 1510 ± 102 fluorescence intensity.
As to CAGUGCAAUGAUGAAAGGGCAU, the binding signal is 1170 ± 66.8 fluorescence intensity.
Sequence UGAGGUAGUAGGUUGUAUAGUU registered a binding signal of 725 ± 56.5 fluorescence intensity.
AGAGGUAGUAGGUUGCAUAGUU had a binding signal of 1830 ± 31 fluorescence intensity.
The same measure, in the same setting: as for UAGCUUAUCAGACUGAUGUUGA, the figure is 825 ± 34.8 fluorescence intensity; as for UGAGGUAGUAGGUUGUAUGGUU, 1450 ± 42.8 fluorescence intensity.
